Where “and” joins values, the source holds several entries; their conditions need not be identical. Equal values may be shown once. Out of some 220,000 compounds screened, about 1,600 (0.73%) were called active.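 How the source made its calls: active means mean inhibition across duplicate retests at 20 µM reaching about 50% (limit read from the data); inactive means the rest, inconclusive results apart.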 Shown is part of a subset that was picked to be rich in actives.
Biological target: Runt-related transcription factor 1 (Homo sapiens) + Core-binding factor subunit beta (Homo sapiens) (UniProt Q01196+Q13951)
Sequence (Q01196 whole entry, looked up, the tested form may be a part): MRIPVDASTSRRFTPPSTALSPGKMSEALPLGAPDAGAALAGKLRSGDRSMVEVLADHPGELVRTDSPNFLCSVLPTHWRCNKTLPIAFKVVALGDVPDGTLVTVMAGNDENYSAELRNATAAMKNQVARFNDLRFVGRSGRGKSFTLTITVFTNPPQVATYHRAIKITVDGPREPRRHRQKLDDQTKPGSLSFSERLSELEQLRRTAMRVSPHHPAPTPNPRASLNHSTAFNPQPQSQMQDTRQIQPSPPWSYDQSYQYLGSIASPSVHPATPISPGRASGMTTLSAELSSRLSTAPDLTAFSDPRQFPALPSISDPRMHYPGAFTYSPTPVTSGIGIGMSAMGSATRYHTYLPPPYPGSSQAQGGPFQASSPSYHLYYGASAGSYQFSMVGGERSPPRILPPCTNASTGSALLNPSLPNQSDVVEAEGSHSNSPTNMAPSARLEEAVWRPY
Sequence (Q13951 whole entry, looked up, the tested form may be a part): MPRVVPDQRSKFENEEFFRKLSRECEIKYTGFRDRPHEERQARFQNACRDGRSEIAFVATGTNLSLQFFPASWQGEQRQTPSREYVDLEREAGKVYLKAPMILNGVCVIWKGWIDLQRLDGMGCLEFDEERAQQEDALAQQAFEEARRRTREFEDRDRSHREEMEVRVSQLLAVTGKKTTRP
Assay: disruptors of Runt domain/CBFb-SMMHC interaction – biochemical, FRET, Cerulean-Runt, Venus-CBFb-SMMHC, uHTS, primary screen (AID 1434);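 further: 0% = DMSO wells and 100% = wells with excess untagged CBFb-SMMHC; inhibitors lower the FRET ratio by blocking Runt binding to CBFb-SMMHC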
Conditions: Cerulean-Runt/Venus-CBFb-SMMHC FRET ratio 530/480, 1 h, at 20 µM, stronger effect = higher value

SMILES | inhibition | inhibition (retest duplicate average)
CCOC(=O)c1c(NC(=S)Nc2ccccc2)sc2c1CCN(C)C2 | 159% (active) | 140%
Cn1nnc(NC(=S)NC(=O)c2ccccc2)n1 | -0.2% (inactive) | 
CCCC(=O)N1c2ccccc2NC2=C(C(=O)CCC2)C1c1ccc(F)cc1 (centres undefined) | -4.3% (inactive) | 
O=C(Cn1c(-c2ccccn2)nc2ccccc21)NCCN1CCOCC1 | -0.1% (inactive) | 
COc1c(O)ccc2c1CN1CCc3cc4c(cc3C1C2)OCO4 (centres undefined) | 78% (active) | 110%
COc1cc(COCC(O)CN2CCN(Cc3ccc4c(c3)OCO4)CC2)cc(OC)c1OC (centres undefined) | 1.8% (inactive) | 
CCOc1ccccc1C1C(C(=O)OC)=CN(C)C=C1C(=O)OC | 42% (inactive) | 
Cc1cc(C)c2c3c(sc2n1)C(c1ccccc1)C(C#N)=C(N)O3 (centres undefined) | 113% (active) | 141%
O=C(Nc1nccs1)c1cc(S(=O)(=O)N2CCOCC2)c(Cl)cc1Cl | -1% (inactive) | 
CN(C)C(=O)c1nc2ccc(Cl)cn2c1CN1CCN(c2ncccn2)CC1 | 0.6% (inactive) | 
Cc1ccc2c(CSc3nncs3)cc(=O)oc2c1 | -1% (inactive) | 
CC(C)N(Cc1ccccc1)C(=O)COC(=O)c1cnccn1 | -2.4% (inactive) | 
CSc1nc(N)c(C#N)c(-c2ccccc2Cl)c1C#N | 2% (inactive) | 
COc1ccc2oc(=O)c(C(=O)N3CCCC3)cc2c1 | 3.9% (inactive) | 
Cc1ccc(C(=O)OC(C)CN2CCOCC2)cc1 (centres undefined) | -0.1% (inactive) | 
CCCN1CC=C2C(C#N)=C(N)C(C#N)(C#N)C(c3cc(OC)ccc3OC)C2C1 (centres undefined) | 88.4% (active) | 77.5%
Cc1cc(NCc2ccco2)n2c(nc3ccccc32)c1C#N | 86.1% (active) | 66%
CC(C)Oc1c(Br)cc(Br)cc1/C=N/NC(N)=S | -0.8% (inactive) | 
COc1ccc(CCN(C)CCN2C(=O)c3ccccc3C2=O)cc1OC | 6.2% (inactive) | 
O=C(CSc1nc(O)c(Cc2ccccc2)c(=O)[nH]1)Nc1nc2c(s1)CCCC2 | 2.5% (inactive) | 
N#CCc1ccc(OC(=O)c2cccnc2)cc1 | 3% (inactive) | 
O=C(CN1CCc2ccccc21)NC(c1ccccc1)c1ccccc1 | -0.8% (inactive) | 
O=[N+]([O-])c1ccc(N2CCNCC2)cc1NCc1cccnc1 | -3.2% (inactive) | 
Cc1cc(C)c2nc(SCCC#N)nc(C)c2c1 | -2.1% (inactive) | 

SMILES | inhibition | inhibition (retest duplicate average)
O=C(CCc1ccccc1)NNc1ccc(F)cc1 | -0.8% (inactive) | 
N#Cc1c(C(F)(F)F)cc(-c2ccccc2)nc1SCC(=O)N1CCOCC1 | -9.3% (inactive) | 
CN1C(=O)/C(=C/C=C2\SCCN2C)OC1=S | 84.2% (active) | 79.9%
COC(=O)Cc1cc(=O)oc2c(C)c(O)ccc12 | 77.6% (active) | 71.5%
CCN(CC)CCC(c1cc(OC)c(OC)c(OC)c1)c1c(OC)cc(OC)c2c(-c3ccccc3)cc(=O)oc12 (centres undefined) | 1.1% (inactive) | 
CCCn1c(=NC(C)=O)c(C(=O)OCC)cc2c(=O)n3ccccc3nc21 | 58.9% (active) | 115%
Cc1cc(C)cc(NC(=O)NC2CCN(CC(=O)Nc3cccc(Cl)c3C)CC2)c1 | 0.9% (inactive) | 
Cc1cccc(NC(=S)NCc2ccc3[nH]c4c(c3c2)CCCC4)c1 | -0.9% (inactive) | 
CN1CCN(S(=O)(=O)c2cccc(C(=O)O)c2)CC1 | -1.8% (inactive) | 
CC(C)Cn1c(CCC(=O)O)ccc1-c1cccs1 | 179% (active) | 134%
Cc1cc(=O)[nH]c(N/N=C/c2ccc3c(c2)OCCO3)n1 | -9.8% (inactive) | 
CCN(CC)c1ccc2cc(C(N)=O)/c(=N\NC(=O)c3ccncc3)oc2c1 | -128% (inactive) | 
CCOc1cc(NC(=O)CCl)c(OCC)cc1NC(C)=O | 1.1% (inactive) | 
CCc1ccc(C(=O)OCC(=O)NCC(F)(F)F)cc1 | -1.7% (inactive) | 
COCCCNC(=S)NC(=O)c1ccc([N+](=O)[O-])cc1 | 4.6% (inactive) | 
Cc1cccn2c(=O)c3cc(C#N)c(=O)n(CCCN4CCOCC4)c3nc12 | 61.6% (active) | 71.6%
CCOC(=O)NNc1cc(C(F)(F)F)ccn1 | -0.5% (inactive) | 
CCOC(=O)c1c(Cc2ccc(Cl)cc2)c[nH]c1C | -2.1% (inactive) | 
Cc1onc(-c2c(Cl)cccc2Cl)c1C(=O)NNC(=O)c1c(-c2c(Cl)cccc2Cl)noc1C | -0.1% (inactive) | 
CCN1CCc2nc(NC(=O)c3cc(F)c(F)cc3Cl)sc2C1 | 52.5% (active) | 76.5%
CCN1C(=O)/C(=C2/Sc3ccccc3N2CCCS(=O)(=O)O)SC1=S | 82.6% (active) and 93.8% (active) | 113% and 124%
CCCCCCc1cc2cc(-c3nnc(-c4ccccc4)o3)c(=O)oc2cc1O | 80.9% (active) | 146%
Cc1ccc(C2Nc3ccccc3C(=O)N2CCN2CCNC2=O)cc1 (centres undefined) | 2.4% (inactive) | 
COc1ccc(C2CC(c3cccs3)=NN2c2ccccc2)cc1 (centres undefined) | 91% (active) | 53.7%

SMILES | inhibition | inhibition (retest duplicate average)
Cc1cccn2c(=O)c3cc(C(=O)N4COCC4(C)C)n(C)c3nc12 | 1.5% (inactive) | 
NS(=O)(=O)c1ccc(NC2=CC(c3ccc(F)cc3)N(c3ccc(S(N)(=O)=O)cc3)C2=O)cc1 (centres undefined) | -4.3% (inactive) | 
O=C(CNC(=O)c1ccc(-c2ccccc2)cc1)OCc1ccc(Cl)cc1 | -1.6% (inactive) | 
Cc1cc2nc(C(F)(F)F)cc(-c3cccs3)n2n1 | -2.5% (inactive) | 
COc1ccc(N2CCN(C(=O)CSc3nc4cc(OC)c(OC)cc4cc3C#N)CC2)cc1 | 9.4% (inactive) | 
CCCCN(C(=O)/C=C/c1ccco1)c1c(N)n(CC(C)C)c(=O)[nH]c1=O | 8.5% (inactive) | 
Cc1ccc(S(=O)(=O)c2c(N)n(C)c3nc4ccccc4nc23)cc1 | 22% (inactive) | 
CSc1c(SCc2ccccc2)cnn(Cc2ccccc2)c1=O | 59% (active) | 54.5%
COc1ccc(S(=O)(=O)Nc2ccc3oc(C)c(C(C)=O)c3c2)cc1 | -0.7% (inactive) | 
CSc1nnc(-c2ccncc2)n1CCCN1CCCC1=O | 5.9% (inactive) | 
OC(COCC1COc2ccccc2O1)CN1CCN(c2ccc(F)cc2)CC1 (centres undefined) | 0.5% (inactive) | 
Cc1ccc(C(=O)NCC(=O)OCC(=O)Nc2cccc(S(=O)(=O)N3CCCC3)c2)cc1C | 0.1% (inactive) | 
CC/C(=N\NC(=O)c1ccccc1Cl)c1ccc(Br)s1 | -0.6% (inactive) | 
COCCCn1c(-c2cccs2)nc2nc3ccccc3nc21 | 87.7% (active) | 99.9%
O=C(Oc1ccccc1)Oc1ccc2c(c1)oc(=O)c1ccccc12 | -17.7% (inactive) | 
COc1ccc(-n2c(C)nn(CC3CC3)c2=O)cc1 | -6% (inactive) | 
CCC(C)(C)n1nnnc1C(c1cccs1)N1CCN(Cc2ccccc2)CC1 (centres undefined) | 3.1% (inactive) | 
CCC(C)NC(=O)c1c(N)n(/N=C/c2cccs2)c2nc3ccccc3nc12 (centres undefined) | -0.5% (inactive) | 
C=CCN(CC=C)C(=O)COC(=O)c1n[nH]c2ccccc12 | -3% (inactive) | 
CC(C)=C1C2CCC1C1C(=O)N(NC(=O)c3ccco3)C(=O)C21 (centres undefined) | -1.2% (inactive) | 
Cc1cc(=O)[nH]c2nnnn12 | -4.2% (inactive) | 
O=C(Nc1ccc2ccccc2c1)/C(=C\c1ccc2c(c1)OCO2)NC(=O)c1ccco1 | -21.7% (inactive) | 
COc1ccc(-c2cc3ccc(OCc4nn[nH]n4)cc3oc2=O)cc1 | 16.9% (inactive) | 
COc1cccc(OCCCN2CCCCCC2)c1 | -44.8% (inactive) | 

SMILES | inhibition | inhibition (retest duplicate average)
C#CCNC(=O)C1=C[C@@H](c2ccccc2)[C@H](CCCO)[C@@H](OCC)O1 | 1.4% (inactive) | 
O=c1[nH]c2ccccc2n2c(-c3ccccc3)nnc12 | 67.5% (active) | 61.3%
O=C(Nc1cc2ccccc2oc1=O)C1CCCCC1 | -0.3% (inactive) | 
Cc1c(CCC(=O)O)c(=O)oc2cc3occ(-c4ccccc4)c3cc12 | -3.4% (inactive) | 
CCCCc1ccc(NC(=S)N2CCCC(CO)C2)cc1 (centres undefined) | -1.7% (inactive) | 
COc1ccc(CCN=C2SCC(=O)N2Cc2ccccc2)cc1OC | -0.6% (inactive) | 
COc1ccc(CCNC2=C(Cl)C(=O)N(Cc3ccccc3)C2=O)cc1OC | 92.2% (active) | 70.6%
Nc1nc(Nc2ccccc2)nc(NCCO)c1[N+](=O)[O-] | 0.8% (inactive) | 
N#CC1=C(N)Oc2c(ccc3cccnc23)C1c1ccncc1 (centres undefined) | -1.6% (inactive) | 
CCO[C@H]1OC(C(=O)NCc2ccccc2)=C[C@@H](c2coc3ccccc3c2=O)[C@@H]1CCCO | -0.8% (inactive) | 
CC(C)Cn1c(N)c(C(=O)NCc2cccs2)c2nc3ccccc3nc21 | 72.8% (active) | 89.8%
Cc1c(CCOC(=O)c2cc([N+](=O)[O-])ccc2Cl)sc[n+]1CCCCS(=O)(=O)[O-] | -0.3% (inactive) | 
CCOC(=O)CCc1c(C)c(C#N)c2[nH]c3ccccc3n2c1=O | -6.1% (inactive) | 
COCCCNC(=S)NCCNc1nc2cc(C)c(C)cc2cc1C#N | 88.8% (active) | 125%
O=C1CC2(CC(c3ccc(Cl)cc3)=NO2)C(=O)N1c1ccccc1 (centres undefined) | 2.6% (inactive) | 
COc1ccc(O[C@H]2C=C[C@@H](c3ccccc3)O[C@@H]2CO/N=C/C[C@@H]2C=C[C@H](OC(C)=O)[C@@H](COC(C)=O)O2)cc1 | -12.9% (inactive) | 
COC(=O)COc1ccc2oc(=O)cc(C)c2c1 | 0.6% (inactive) | 
Cn1ncc(Br)c1C(=O)NCc1cccs1 | -0.4% (inactive) | 
COc1cc(CNc2ncn[nH]2)ccc1OCc1ccccc1C | -0.6% (inactive) | 
Cc1cc(C#N)c(SCC(N)=O)nc1-c1ccc(F)cc1 | 14.7% (inactive) | 
CCOc1ccc(C(=O)NCCCN2CCCC2=O)cc1 | -3.7% (inactive) | 
N#CC1=C(N)N(c2ccccc2)C2=C(C(=O)CCC2)C1c1ccccc1 (centres undefined) | 29.5% (inactive) | 
